# Where “and” joins values, the source holds several entries; their conditions need not be identical. Equal values may be shown once. More than one record can exist for a structure, and the calls need not agree. Calls of active or inactive are those of the source. Where a call stands in place of a potency, no number is given. Unless noted, calls follow the shape of the dose curve; as a rule, active = well fitted curve in the direction sought with a large enough effect in the repeat runs; inconclusive = weak or mixed curves; inactive = no such curve, though single readings can be large; an effect the other way counts as inactive or inconclusive.
# Key:
# [1] = qHTS assay to identify small molecule antagonists of the thyroid receptor (TR) signaling pathway - cell viability counter screen (AID 743064); conditions: GH3.TRE-Luc viability, CellTiter-Fluor, 24 h; series mostly up to 70.3 µM; also: nearly all actives have a fitted effect of over 50% in size
# How it was run: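 Fluorescence from CellTiter-Fluor, added after 23.5 h exposure at 37 °C, reported viability of GH3.TRE-Luc cells co-treated with compound and 1 nM T3. Measured in the same wells as the luciferase TR readout.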
# [2] = qHTS assay to identify small molecule antagonists of the thyroid receptor (TR) signaling pathway (AID 743065); conditions: GH3.TRE-Luc, T3-stimulated luciferase inhibition, 23.5 h; series mostly up to 70.3 µM; also: nearly all actives have a fitted effect of over 55% in size; also: potency is read from the fitted curve at half-maximal effect
# How it was run: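 GH3.TRE-Luc rat pituitary cells (two TREs driving luciferase) were dosed with compound, then stimulated with 1 nM T3 (final) for 23.5 h at 37 C. ONE-Glo luminescence was the read-out, with CellTiter-Fluor fluorescence as the cytotoxicity counter-screen.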
# [3] = tested on: thyroid hormone receptor (rat, GH3 cells); experiment: qHTS assay to identify small molecule agonists of the thyroid receptor (TR) signaling pathway (AID 743066; calls by dose curve); conditions: GH3.TRE-Luc cells, TR agonist luciferase, 24 h; series mostly up to 83.9 µM
# [4] = molecular target: Estrogen receptor (Homo sapiens) (UniProt P03372); experiment: qHTS assay to identify small molecule antagonists of the estrogen receptor alpha (ER-alpha) signaling pathway (AID 743069; active = well fitted curve in the direction sought with a large enough effect in the signal ratio in the repeat runs, not every such curve was filed as active; inconclusive = weak or mixed curves, or effect the other way; inactive = no such curve, though single readings can be large or run the other way; the % refers to the signal ratio); conditions: HEK293 ER-alpha-UAS-bla, beta-lactamase ratio, antagonist mode; series mostly up to 69.4 µM
# Estrogen receptor (Homo sapiens), sequence (P03372 whole entry, looked up): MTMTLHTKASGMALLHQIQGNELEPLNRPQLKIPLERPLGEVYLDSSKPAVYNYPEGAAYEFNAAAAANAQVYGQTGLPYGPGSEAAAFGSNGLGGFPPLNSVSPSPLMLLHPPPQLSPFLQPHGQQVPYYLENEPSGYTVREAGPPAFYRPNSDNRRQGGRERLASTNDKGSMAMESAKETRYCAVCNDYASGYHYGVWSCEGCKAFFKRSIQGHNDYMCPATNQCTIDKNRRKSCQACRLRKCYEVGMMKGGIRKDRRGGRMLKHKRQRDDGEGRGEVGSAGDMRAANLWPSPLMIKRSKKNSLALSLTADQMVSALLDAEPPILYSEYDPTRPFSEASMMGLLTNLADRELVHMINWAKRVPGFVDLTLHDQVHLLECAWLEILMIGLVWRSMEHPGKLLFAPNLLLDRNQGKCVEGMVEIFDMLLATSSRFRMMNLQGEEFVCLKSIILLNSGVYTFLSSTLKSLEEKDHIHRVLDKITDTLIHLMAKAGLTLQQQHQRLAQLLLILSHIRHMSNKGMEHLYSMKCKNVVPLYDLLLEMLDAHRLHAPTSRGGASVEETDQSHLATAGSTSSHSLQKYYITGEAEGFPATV
# How it was run: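 In this cell-based reporter format, GripTite HEK293 cells harbouring ER-alpha-UAS-bla were grown overnight with 2% charcoal-stripped FBS, dosed with DMSO-dissolved compounds, then challenged with 17beta-estradiol. After 18 hr at 37C, beta-lactamase activity was detected by FRET fluorescence.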
# [5] = qHTS assay to identify small molecule antagonists of the estrogen receptor alpha (ER-alpha) signaling pathway - cell viability counter screen (AID 743074; calls by dose curve; also: nearly all actives have a fitted effect of over 45% in size); conditions: ERalpha-bla HEK293 viability, CellTiter-Glo luminescence, 18 h; series mostly up to 69.4 µM
# [6] = molecular target: Estrogen receptor (Homo sapiens) (UniProt P03372); experiment: qHTS assay to identify small molecule agonists of the estrogen receptor alpha (ER-alpha) signaling pathway (AID 743075; calls by dose curve; also: potency is read from the fitted curve at half-maximal effect); conditions: HEK293 ER-alpha-UAS-bla, beta-lactamase FRET ratio, 18 h; series mostly up to 70.1 µM
# [7] = molecular target: Estrogen receptor (Homo sapiens) (UniProt P03372); experiment: qHTS assay to identify small molecule agonists of the estrogen receptor alpha (ER-alpha) signaling pathway using the BG1 cell line (AID 743079); conditions: BG1Luc4E2 cells, ERE-luciferase agonist, 22 h; activation: at 70.3 µM (top of the series) unless noted; also: nearly all actives have a fitted effect of over 20% in size; also: potency is read from the fitted curve at half-maximal effect
# [8] = qHTS assay to identify small molecule antagonists of the estrogen receptor alpha (ER-alpha) signaling pathway using the BG1 cell line (AID 743080; calls by dose curve;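 also: BG1 cells stimulated with 17beta-estradiol alongside compound; nearly all actives have a fitted effect of over 25% in size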); conditions: BG1Luc4E2 ERE-luciferase antagonist mode, luminescence; series mostly up to 70.3 µM
# How it was run: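 BG1-Luc-4E2 cells (endogenous full-length ER-alpha, stable 4×ERE-luciferase) were starved 5 days in phenol-red-free medium with 10% charcoal-stripped FBS, plated 24 h, then given compound plus 17beta-estradiol for 21.5 h at 37 C; ONE-Glo luminescence read after 30 min.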
# [9] = qHTS assay to identify small molecule antagonists of the estrogen receptor alpha (ER-alpha) signaling pathway using the BG1 cell line - cell viability counter screen (AID 743081); conditions: BG1Luc4E2 viability, CellTiter-Fluor, 22 h; series mostly up to 70.3 µM;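 also: compound given together with 17beta-estradiol as the ER stimulus; nearly all actives have a fitted effect of over 45% in size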
# [10] = molecular target: Aromatase (Homo sapiens) (UniProt P11511); experiment: qHTS assay to identify aromatase inhibitors (AID 743083); conditions: MCF-7 aro ERE, testosterone-driven ERE luciferase, 24 h; series mostly up to 70.3 µM; also: nearly all actives have a fitted effect of over 55% in size
# Aromatase (Homo sapiens), sequence (P11511 whole entry, looked up): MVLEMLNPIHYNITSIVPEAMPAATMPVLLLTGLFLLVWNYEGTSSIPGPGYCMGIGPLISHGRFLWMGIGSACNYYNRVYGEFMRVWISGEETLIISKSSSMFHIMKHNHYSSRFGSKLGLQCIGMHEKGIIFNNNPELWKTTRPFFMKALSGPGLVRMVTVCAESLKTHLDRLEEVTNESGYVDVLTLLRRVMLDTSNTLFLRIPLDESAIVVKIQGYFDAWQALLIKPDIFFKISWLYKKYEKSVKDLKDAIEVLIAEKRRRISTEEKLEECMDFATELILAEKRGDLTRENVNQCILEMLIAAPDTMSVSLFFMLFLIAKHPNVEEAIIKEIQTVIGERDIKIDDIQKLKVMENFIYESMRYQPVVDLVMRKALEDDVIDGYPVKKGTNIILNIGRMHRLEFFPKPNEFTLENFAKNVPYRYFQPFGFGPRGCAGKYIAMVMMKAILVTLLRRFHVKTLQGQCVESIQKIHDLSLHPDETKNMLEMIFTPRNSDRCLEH
Compound,Potency [1],Potency [2],Potency [3],Potency [4],Potency [5],Potency [6],Potency [7],Potency [8],Potency [9],Potency [10],"activity change, negative = cytotoxic [1]","activity, negative = inhibition [2]","activity, negative = inhibition [4]",activation [7]
OCC(O)CS (configuration not stated),inactive,inactive,inactive,inactive,inactive,inactive,11.9 µM (active) and inactive,inactive,inactive,inactive,–,–,–,–
CCc1cccc(O)c1,inactive,inactive,inactive,inactive,inactive,inactive,inactive,inactive,inactive,inactive,–,–,–,–
COC(=O)CCCCC(=O)OC,inactive,inactive,inactive,inactive,inactive,inactive,inactive,inactive,inactive,inactive,–,–,–,–
C[Si](C)(C)N[Si](C)(C)C,inactive,inactive,inactive,inactive,–,86.4 nM [inconclusive] (active) and inactive,inactive,inactive,inactive,inactive,–,–,–,–
Nc1cccc(N)n1,inactive,inactive,inactive,inactive,inactive,inactive,inactive,inactive,inactive,inactive,–,–,–,–
OB(O)O,inactive,inactive,inactive,inactive,inactive,inactive,inactive,inactive,inactive,inactive,–,–,–,–
COc1c(Cl)ccc(Cl)c1C(=O)O,inactive,inactive,inactive,inactive,inactive,inactive,inactive,inactive,inactive,inactive,–,–,–,–
CC1(C)C(=O)N(Cl)C(=O)N1Cl,inactive,inactive,inactive,inactive,inactive,inactive,77 µM (active) and inactive,inactive,inactive,inactive,–,–,–,–
NC(=O)NC(N)=O,inactive,inactive,inactive,inactive,inactive,inactive,inactive,inactive,inactive,inactive,–,–,–,–
O=C(O)Cc1c[nH]c2ccccc12,inactive,inactive,inactive,–,inactive,–,–,–,inactive,–,–,–,–,–
CN1CCCC1=O,inactive,inactive,inactive,inactive,inactive,inactive,inactive,inactive,inactive,inactive,–,–,–,–
Cc1ccccc1Cl,inactive,inactive,inactive,inactive,inactive,inactive,inactive,inactive,inactive,inactive,–,–,–,–
NCCNCCNCCN,inactive,inactive,inactive,–,inactive,–,–,–,inactive,–,–,–,–,–
O=C(Cl)c1ccc(C(=O)Cl)cc1,inactive,inactive,inactive,inactive,inactive,inactive,inactive,inactive,inactive,inactive,–,–,–,–
COc1c2ccoc2cc2oc(=O)ccc12,inactive,inactive,inactive,–,inactive,inactive,inactive,inactive,inactive,inactive,–,–,–,–
CN1Cc2c(N)cccc2C(c2ccccc2)C1 (configuration not stated),inactive,inactive,inactive,–,inactive,–,–,–,inactive,–,–,–,–,–
CCCCCNCCCCC,inactive,inactive,inactive,–,inactive,–,–,–,inactive,inactive,–,–,–,–
OC[C@H]1O[C@@H](Oc2ccc(O)cc2)[C@H](O)[C@@H](O)[C@@H]1O,inactive,inactive,inactive,inactive,inactive,inactive,inactive,inactive,inactive,inactive,–,–,–,–
CCCCC(=O)O,inactive,inactive,inactive,inactive,inactive,inactive,inactive and 49.1 µM (active),inactive,inactive,inactive,–,–,–,–
COc1ccc(N)c(OC)c1,inactive,inactive,inactive,inactive,inactive,inactive,inactive,inactive,inactive,inactive,–,–,–,–
O=C1CCCCCCCCCCC1,inactive,inactive,inactive,inactive,inactive,inactive,inactive,inactive,inactive,inactive,–,–,–,–
Cc1cc(C)c(O)c(C)c1,inactive,inactive,inactive,inactive,inactive,inactive,inactive,inactive,inactive,inactive,–,–,–,–
CCCCCCCCO,inactive,inactive,inactive,inactive,inactive,inactive,inactive,inactive,inactive,inactive,–,–,–,–
CN=C(NC#N)NCCSCc1nc[nH]c1C,inactive,inactive,inactive,inactive,inactive,inactive,inactive,inactive,inactive,inactive,–,–,–,–

Compound,Potency [1],Potency [2],Potency [3],Potency [4],Potency [5],Potency [6],Potency [7],Potency [8],Potency [9],Potency [10],"activity change, negative = cytotoxic [1]","activity, negative = inhibition [2]","activity, negative = inhibition [4]",activation [7]
Cc1cc(C)cc(O)c1,inactive,inactive,inactive,inactive,inactive,inactive,inactive,inactive,inactive,inactive,–,–,–,–
C=CC(C)(C)C,inactive,inactive,inactive,inactive,inactive,inactive,inactive,inactive,inactive,inactive,–,–,–,–
CCCCCCCC(=O)O,inactive,inactive,inactive,inactive,inactive,inactive,inactive,inactive,inactive,inactive,–,–,–,–
CC(C)(CO)CO,inactive,inactive,inactive,inactive,inactive,inactive and 43.7 µM [activator] (active),inactive,inactive,inactive,inactive,–,–,–,–
CC/C(C)=N/O,inactive,inactive,inactive,–,inactive,–,–,–,inactive,–,–,–,–,–
N#CCC(=O)O,inactive,inactive,inactive,inactive,inactive,inactive,inactive,inactive,inactive,inactive,–,–,–,–
CCCCCCC(=O)O,inactive,inactive,inactive,inactive,inactive,inactive,inactive,inactive,inactive,inactive,–,–,–,–
NC(N)=S,inactive,inactive,inactive,inactive,–,inactive,inactive,inactive,inactive,inactive,–,–,–,–
OCC(CO)(CO)CO,inactive,inactive,inactive,inactive,inactive,inactive,inactive,inactive,inactive,inactive,–,–,–,–
CC(=O)OC/C=C(\C)CCC=C(C)C,inactive,inactive,inactive,inactive,inactive,inactive,inactive,inactive,inactive,inactive,–,–,–,–
CCCCCCCCCCCC(=O)N(C)CC(=O)O,–,59.2 µM (active),inactive,–,inactive,inactive,–,inactive,inactive,inactive,15.6% [at 8.44 µM] (inactive),7.52% [at 8.44 µM] (inactive),-5.64% [at 6.71 µM] (inactive),-3.44% [at 8.47 µM] (inactive)
O=[N+]([O-])c1ccccc1C(F)(F)F,inactive,inactive,inactive,inactive,inactive,inactive,inactive,inactive,inactive,inactive,–,–,–,–
CCOC(=O)c1ccc(O)cc1,inactive,inactive,inactive,inactive,inactive,inactive,23.7 µM (active) and 30.6 µM (active),–,inactive,inactive,–,–,–,–
C1CCCNCC1,inactive,inactive,inactive,inactive,inactive,inactive,inactive,inactive,inactive,inactive,–,–,–,–
CS(=O)(=O)c1ccc(Cl)cc1,inactive,inactive,inactive,–,inactive,–,–,–,inactive,inactive,–,–,–,–
C=CC(=O)NCOCCCC,–,inactive,inactive,inactive,inactive,inactive,inactive,inactive,inactive,inactive,–,–,–,–
CC(COCC(C)OC(=O)c1ccccc1)OC(=O)c1ccccc1 (configuration not stated),inactive,inactive,inactive,–,inactive,–,–,–,inactive,inactive,–,–,–,–
CC(=O)c1nccs1,–,inactive,inactive,inactive,inactive,inactive,inactive and 48.6 µM (active),inactive,inactive,inactive,–,–,–,–
CCOC(=O)CC(=O)OCC,inactive,inactive,inactive,–,–,–,–,–,inactive,–,–,–,–,–
CC(=O)OC(C)(C)C1CC=C(C)CC1 (configuration not stated),–,inactive,inactive,inactive,inactive,inactive,inactive and 54.5 µM (active),inactive,inactive,inactive,–,–,–,–
COc1ccc([C@@H]2CC(=O)c3c(O)cc(O[C@@H]4O[C@H](CO[C@@H]5O[C@@H](C)[C@H](O)[C@@H](O)[C@H]5O)[C@@H](O)[C@H](O)[C@H]4O)cc3O2)cc1OC,–,inactive,inactive,inactive,inactive,inactive,inactive,inactive,inactive,inactive,–,–,–,–
CC(=O)Nc1ccc(CC(=O)O)cc1,inactive,–,–,inactive,inactive,inactive,inactive,inactive,inactive,inactive,–,–,–,–
Cc1ccccc1C=O,–,inactive,inactive,inactive,inactive,inactive,inactive,inactive,inactive,inactive,–,–,–,–

# Source: PubChem BioAssay (Tox21)
